According to PubChem BioAssay (Tox21):
Results filed as inconclusive are left out. Calls of active or inactive are those of the source. Unless noted, calls follow the shape of the dose curve; as a rule, active = well fitted curve in the direction sought with a large enough effect in the repeat runs; inconclusive = weak or mixed curves; inactive = no such curve, though single readings can be large; an effect the other way counts as inactive or inconclusive.

How the values were obtained:
[1] = qHTS assay to identify small molecule agonists of the estrogen receptor alpha (ER-alpha) signaling pathway in the presence of an antagonist - cell viability counter screen (AID 1259386);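 also: cells exposed to compounds for 22 h at 37 °C before the viability read; nearly all actives have a fitted effect of over 30% in size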; also: potency is read from the fitted curve at half-maximal effect
Summary of the method: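 Cell viability in VM7Luc4E2 cells (endogenous full-length ER-alpha) measured by CellTiter-Fluor fluorescence in the same wells as the luciferase screen. Cells pre-cultured 5 days in charcoal-stripped serum, then treated 22 h with compounds at 15 concentrations plus 10.0nM ICI-182,780.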

[2] = target: Progesterone receptor (Homo sapiens) (UniProt P06401); assay: qHTS assay to identify small molecule agonists of the progesterone receptor (PR) signaling pathway (AID 1346784; calls by dose curve; also: nearly all actives have a fitted effect of over 30% in size)
Summary of the method: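 Agonist qHTS: compounds pinned onto 3,000 PR-UAS-bla HEK 293T cells per well in charcoal-stripped serum medium, 16hr at 37C, then beta-lactamase activity measured by LiveBLAzer FRET fluorescence after 2 hours at room temperature.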

[3] = target: Progesterone receptor (Homo sapiens) (UniProt P06401); assay: qHTS assay to identify small molecule antagonists of the progesterone receptor (PR) signaling pathway (AID 1346795; active = well fitted inhibition curve with a large enough effect in the signal ratio in the repeat runs, not every such curve was filed as active; the % refers to the signal ratio)
Summary of the method: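 Antagonist mode with agonist R5020 at 1 nM final and 16 hr incubation at 37C. Reporter was beta-lactamase driven by UAS in HEK293T (PR-UAS-bla), 2% charcoal-stripped serum; signal from LiveBLAzer FRET substrate, 2 hr at room temperature.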

[4] = qHTS assay to identify small molecule antagonists of the progesterone receptor (PR) signaling pathway - cell viability counter screen (AID 1346798); also: series mostly up to about 92 µM; nearly all actives have a fitted effect of over 50% in size
Summary of the method: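 Cytotoxicity read as CellTiter-Glo luminescence (30 min, room temperature) in the same wells as the beta-lactamase readout. HEK293T PR-UAS-bla cells in charcoal-stripped 2% FBS received compound and R5020, then 16 h at 37C, 5% CO2.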

[5] = qHTS assay to identify small molecule agonists of the TGF-beta/Smad signaling pathway - cell viability counter screen (AID 1346829); also: top concentration of the series differs between compounds; nearly all actives have a fitted effect of over 45% in size
Summary of the method: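 After overnight seating at 37 C and 5% CO2, reporter cells got compounds for 5 hr and FRET substrate for 2 hr; cell viability then came from CellTiter-Glo luminescence.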

[6] = qHTS assay to identify small molecule agonists of the TGF-beta/Smad signaling pathway (AID 1346859; active = well fitted activation curve with a large enough effect in the signal ratio in the repeat runs, not every such curve was filed as active; the % refers to the signal ratio; also: series mostly up to about 77 µM)
Summary of the method: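 Fluorescence (ex 405 nm; em 460 and 530 nm) was read 2 h after LiveBLAzer FRET substrate at RT. The preceding compound treatment of overnight-plated SBE-bla HEK293T cells lasted 5 h at 37 C.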

[7] = target: Thyrotropin-releasing hormone receptor (Homo sapiens) (UniProt P34981); assay: qHTS assay to identify small molecule antagonists of the thyrotropin-releasing hormone receptor (TRHR) signaling pathway (AID 1346877; active = well fitted inhibition curve with a large enough effect in the repeat runs, not every such curve was filed as active; also: series mostly up to about 51 µM)
Summary of the method: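 TRHR-expressing HEK293 cells loaded with calcium dye for 2 h at 37 C; compounds pre-incubated 5 min at room temperature before TRH challenge at 1 nM final. Intracellular calcium fluorescence read kinetically for 3 min; 15 concentrations in triplicate.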

[8] = target: Thyrotropin-releasing hormone receptor (Homo sapiens) (UniProt P34981); assay: qHTS assay to identify small molecule agonists of the thyrotropin-releasing hormone receptor (TRHR) signaling pathway (AID 1346891; calls by dose curve; also: series mostly up to about 58 µM)
Summary of the method: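 Agonist-mode intracellular calcium readout: kinetic fluorescence over 3 min at 1 s intervals after compound addition to TRHR-HEK293 cells (18 h seeded, 2 h dye-loaded at 37 C). Fifteen concentrations, triplicates.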

[9] = Caspase-3/7 induction in HepG2 cells by small molecules, qHTS assay (AID 1346978); also: nearly all actives have a fitted effect of over 15% in size
Summary of the method: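 Wild-type HepG2 cells, 2,000/well, settled 5 hr at 37 C and 5% CO2, then compound-treated for 17 hr; caspase-3/7 activity read by luminescent Caspase-Glo 3/7 after 30 min at room temperature.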

[10] = Caspase-3/7 induction in CHO-K1 cells by small molecules, qHTS cell viability counter screen (AID 1346979); also: nearly all actives have a fitted effect of over 35% in size; also: potency is read from the fitted curve at half-maximal effect
Summary of the method: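 Cytotoxicity counter screen: CellTiter-Fluor added to compound-treated wild-type CHO-K1 cells at 16 h (37C, 5% CO2), fluorescence measured 1 h later; same wells as caspase-3/7 measurement.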

[11] = Caspase-3/7 induction in CHO-K1 cells by small molecules, qHTS assay (AID 1346980); also: nearly all actives have a fitted effect of over 15% in size
Summary of the method: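 Wild-type CHO-K1 cells exposed to compounds for 17hr at 37 C, 5% CO2. Caspase-3/7 activity then measured by Caspase-Glo 3/7 luminescence after 30min at room temperature.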

[12] = Caspase-3/7 induction in HepG2 cells by small molecules, qHTS cell viability counter screen (AID 1346981); also: nearly all actives have a fitted effect of over 30% in size; also: potency is read from the fitted curve at half-maximal effect
Summary of the method: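 Wild-type HepG2 cells, 2,000/well, settled 5 hr at 37 C, 5% CO2 before compound addition. Viability read by CellTiter-Fluor fluorescence, reagent added after 16 hr compound exposure, then 1 hr at 37C, in the same wells as the caspase read.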

[13] = target: Nuclear receptor subfamily 1 group I member 2 (Homo sapiens) (UniProt O75469); assay: Human pregnane X receptor (PXR) small molecule agonists, qHTS assay (AID 1346982); also: nearly all actives have a fitted effect of over 35% in size; also: potency is read from the fitted curve at half-maximal effect
Summary of the method: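 PXR-Luc HepG2 reporter cells (CYP3A4-driven luciferase) in 5% charcoal-stripped FBS medium, plated 5 h before compound addition, then treated 24 h at 37C. Luciferase read by ONE-Glo luminescence after 30 min at room temperature.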

[14] = target: Acetylcholinesterase (Homo sapiens) (UniProt P22303); assay: Acetylcholinesterase (AChE) small molecule antagonists: colormetric cell-based qHTS assay (AID 1347395; calls by dose curve; also: nearly all actives have a fitted effect of over 30% in size; also: potency is read from the fitted curve at half-maximal effect)
Summary of the method: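 Colorimetric readout: DTNB quantifies thiocholine from acetylthiocholine hydrolysed by endogenous AChE of SH-SY5Y cells (2,000/well, plated overnight). Compound pretreatment 30 min, substrate incubation 90 min, both 37 C.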

[15] = qHTS assay to identify small molecule agonists of the progesterone receptor (PR) signaling pathway - cell viability counter screen (AID 1346799; calls by dose curve; also: nearly all actives have a fitted effect of over 45% in size)
Summary of the method: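 Cytotoxicity measured by CellTiter-Glo luminescence (30 min, RT) in the same wells as the PR beta-lactamase agonist read. Those HEK293T cells had 16 h compound treatment at 37 C in 2% charcoal-stripped FBS medium.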

[16] = qHTS assay to identify small molecule antagonists of the TGF-beta/Smad signaling pathway - cell viability counter screen (AID 1346824); also: nearly all actives have a fitted effect of over 50% in size
Summary of the method: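 SBE-bla HEK 293T cells, incubated overnight, then compound plus 0.25 ng/mL TGF-beta1 (stock added) for 5 hr at 37 C. Viability was read in the same wells by CellTiter-Glo luminescence after 30 min at room temperature.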

[17] = Human pregnane X receptor (PXR) small molecule agonists, qHTS cell viability counter screen (AID 1346977); also: nearly all actives have a fitted effect of over 50% in size
Summary of the method: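 Same-well viability read: CellTiter-Fluor added after 23 hr compound exposure, fluorescence measured 1 hr later. Cells were PXR-Luc HepG2 seeded at 2,000/well in 5% charcoal-stripped FBS medium, rested 5 hr before dosing at 37 C.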

Measured: Potency

Sequence of Acetylcholinesterase (Homo sapiens) (P22303 whole entry, looked up): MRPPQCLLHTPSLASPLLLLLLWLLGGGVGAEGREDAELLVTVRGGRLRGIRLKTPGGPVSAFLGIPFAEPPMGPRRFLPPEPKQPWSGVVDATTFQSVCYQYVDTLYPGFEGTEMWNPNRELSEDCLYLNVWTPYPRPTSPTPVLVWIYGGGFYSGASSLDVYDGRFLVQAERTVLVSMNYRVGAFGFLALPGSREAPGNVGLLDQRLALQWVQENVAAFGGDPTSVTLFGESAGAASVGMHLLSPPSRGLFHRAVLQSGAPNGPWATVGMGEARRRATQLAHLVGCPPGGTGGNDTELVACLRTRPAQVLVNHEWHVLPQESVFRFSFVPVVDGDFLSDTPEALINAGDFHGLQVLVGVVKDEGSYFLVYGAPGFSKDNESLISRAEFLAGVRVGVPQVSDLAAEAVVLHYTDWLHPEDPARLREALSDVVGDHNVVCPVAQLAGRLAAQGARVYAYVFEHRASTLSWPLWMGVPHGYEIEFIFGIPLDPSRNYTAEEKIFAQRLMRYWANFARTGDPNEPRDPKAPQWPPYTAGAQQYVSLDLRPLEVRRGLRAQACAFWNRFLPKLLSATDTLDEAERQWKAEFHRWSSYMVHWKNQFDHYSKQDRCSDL
Sequence of Nuclear receptor subfamily 1 group I member 2 (Homo sapiens) (O75469 whole entry, looked up): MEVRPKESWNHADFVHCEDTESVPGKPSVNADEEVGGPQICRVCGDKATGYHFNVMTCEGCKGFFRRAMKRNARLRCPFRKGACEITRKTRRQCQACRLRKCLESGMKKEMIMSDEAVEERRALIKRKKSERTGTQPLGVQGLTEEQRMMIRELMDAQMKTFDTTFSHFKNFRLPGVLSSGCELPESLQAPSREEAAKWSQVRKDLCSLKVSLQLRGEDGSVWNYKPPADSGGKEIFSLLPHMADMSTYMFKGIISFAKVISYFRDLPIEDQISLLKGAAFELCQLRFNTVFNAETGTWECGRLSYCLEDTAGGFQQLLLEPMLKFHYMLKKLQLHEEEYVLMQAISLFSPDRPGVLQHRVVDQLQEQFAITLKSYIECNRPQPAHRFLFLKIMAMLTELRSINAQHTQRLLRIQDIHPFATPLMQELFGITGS
Sequence of Progesterone receptor (Homo sapiens) (P06401 whole entry, looked up): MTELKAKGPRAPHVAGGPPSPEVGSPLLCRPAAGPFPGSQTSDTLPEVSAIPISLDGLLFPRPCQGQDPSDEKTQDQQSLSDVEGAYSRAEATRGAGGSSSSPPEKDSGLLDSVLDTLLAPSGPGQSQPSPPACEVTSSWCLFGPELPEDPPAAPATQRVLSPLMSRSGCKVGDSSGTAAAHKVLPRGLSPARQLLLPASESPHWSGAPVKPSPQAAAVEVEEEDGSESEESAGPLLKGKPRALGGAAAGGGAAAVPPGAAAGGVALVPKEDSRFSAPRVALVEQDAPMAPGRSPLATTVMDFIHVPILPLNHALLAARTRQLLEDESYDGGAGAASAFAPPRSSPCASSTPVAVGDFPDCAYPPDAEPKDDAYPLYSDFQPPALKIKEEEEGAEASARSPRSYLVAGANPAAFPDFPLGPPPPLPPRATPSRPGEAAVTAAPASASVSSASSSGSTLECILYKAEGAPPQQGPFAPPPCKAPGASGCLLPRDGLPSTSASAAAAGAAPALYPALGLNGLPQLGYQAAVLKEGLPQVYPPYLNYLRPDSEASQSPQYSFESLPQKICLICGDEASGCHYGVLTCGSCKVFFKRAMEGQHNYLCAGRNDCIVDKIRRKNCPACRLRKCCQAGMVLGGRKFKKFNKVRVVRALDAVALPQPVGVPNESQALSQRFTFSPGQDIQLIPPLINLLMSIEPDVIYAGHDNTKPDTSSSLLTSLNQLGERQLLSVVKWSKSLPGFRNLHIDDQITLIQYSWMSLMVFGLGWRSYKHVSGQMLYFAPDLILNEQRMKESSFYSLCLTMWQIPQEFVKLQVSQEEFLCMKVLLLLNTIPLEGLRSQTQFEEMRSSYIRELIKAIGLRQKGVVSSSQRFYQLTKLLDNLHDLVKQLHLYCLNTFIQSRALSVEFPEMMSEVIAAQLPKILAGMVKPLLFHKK
Sequence of Thyrotropin-releasing hormone receptor (Homo sapiens) (P34981 whole entry, looked up): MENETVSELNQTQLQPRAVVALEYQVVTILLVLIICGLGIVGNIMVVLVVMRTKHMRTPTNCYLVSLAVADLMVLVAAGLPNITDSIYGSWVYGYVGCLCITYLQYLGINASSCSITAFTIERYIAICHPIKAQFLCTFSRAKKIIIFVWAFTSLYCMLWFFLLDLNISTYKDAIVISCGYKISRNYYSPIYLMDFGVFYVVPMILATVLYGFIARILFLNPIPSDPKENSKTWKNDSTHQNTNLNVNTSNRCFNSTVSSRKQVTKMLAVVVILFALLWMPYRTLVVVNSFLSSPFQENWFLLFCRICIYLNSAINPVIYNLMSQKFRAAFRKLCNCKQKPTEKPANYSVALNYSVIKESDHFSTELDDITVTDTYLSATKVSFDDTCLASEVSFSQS

CCCCCCCCCCBr
inactive: [1] | [2] | [3] | [4] | [5] | [6] | [7] | [8] | [9] | [10] | [11] | [12] | [13] | [14]

COC(=O)N(C(=O)N1COC2(C(=O)OC)Cc3cc(Cl)ccc3C2=N1)c1ccc(OC(F)(F)F)cc1 (stereo not drawn)
active: [13] 10.6 µM
inactive: [1] | [2] | [4] | [15] | [16] | [5] | [6] | [17] | [9] | [11] | [12] | [14]

CC(C)C(=O)Cl
inactive: [1] | [2] | [4] | [15] | [16] | [5] | [6] | [7] | [8] | [17] | [9] | [10] | [11] | [12] | [13] | [14]

CN(CCCC(O)c1cccnc1)N=O (stereo not drawn)
inactive: [1] | [2] | [4] | [15] | [16] | [5] | [6] | [7] | [8] | [9] | [10] | [11] | [12] | [13] | [14]

COP(=O)(OC)SCn1c(=O)oc2cc(Cl)cnc21
inactive: [1] | [2] | [4] | [15] | [16] | [5] | [6] | [9] | [10] | [11]
active: [14] 3.56 µM

C[C@@H](Oc1ccc(Cl)cc1Cl)C(=O)O
inactive: [1] | [2] | [4] | [15] | [16] | [5] | [7] | [8] | [17] | [9] | [11] | [12] | [13] | [14]

FC(Cl)(Cl)Cl
inactive: [1] | [2] | [4] | [15] | [16] | [5] | [6] | [7] | [8] | [17] | [9] | [10] | [11] | [12] | [13] | [14]

ClC1=C(Cl)C2(Cl)C3C(Cl)C=CC3C1(Cl)C2(Cl)Cl (stereo not drawn)
inactive: [1] | [2] | [4] | [15] | [16] | [6] | [9] | [12] | [14]

COC[C@H](C)N(C(=O)CCl)c1c(C)csc1C
inactive: [1] | [2] | [4] | [15] | [16] | [5] | [6] | [7] | [8] | [17] | [9] | [10] | [11] | [12] | [13] | [14]

CC(=[OH+])/C=C(/C)[O-].CC(=[OH+])/C=C(\C)[O-].CC(=[OH+])/C=C(\C)[O-].[Fe]
inactive: [1] | [2] | [4] | [15] | [16] | [5] | [6] | [17] | [9] | [10] | [11] | [12] | [13] | [14]

CCc1cc(C)cc(CC)c1-c1c(OC(=O)C(C)(C)C)n2n(c1=O)CCOCC2
inactive: [2] | [4] | [15] | [16] | [5] | [6] | [7] | [8] | [9] | [11] | [13] | [14]
active: [1] 34.4 µM | [10] 27.3 µM | [12] 30.6 µM

c1ccc2c(c1)[nH]c1cnccc12
inactive: [1] | [2] | [4] | [15] | [16] | [5] | [6] | [7] | [8] | [17] | [9] | [10] | [11] | [12] | [14]

Clc1ccc(Oc2ccccc2)cc1
inactive: [1] | [2] | [4] | [15] | [16] | [5] | [6] | [7] | [8] | [9] | [10] | [11] | [12] | [13] | [14]
